Reference: the supplement of paper PMC12669032
Values without a mark were called inactive.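 Rule for the calls: active = AUC reduced over 20% with Padj below 0.05 in at least 2 of 3 replicates; inactive = otherwise.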

Columns and labels:
Assay in all cases: growth AUC relative to DMSO control (median of replicates) (fraction); higher = more growth (less inhibition), active = hit call of the paper
Settings in all cases: 20 µM; 24 h
Akkermansia muciniphila = tested on: Akkermansia muciniphila
Outline: (§1)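 Gut bacteria were grown singly in mGAM at 37 °C without oxygen, from OD600 0.05, alongside 20 µM compound in 1% DMSO, and OD600 was read each hour for 24 h. Area under the growth curve was normalised to the median of solvent-only wells per plate, or to row and column medians on the industrial chemical plate. The minimum OD was set to 0 beforehand, and the reported value is the median of three biological replicates grown on separate days.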

Bacteroides caccae = tested on: Bacteroides caccae
Outline: as §1

Bacteroides clarus = tested on: Bacteroides clarus
Outline: as §1

Bacteroides dorei = tested on: Bacteroides dorei
Outline: as §1

Bacteroides stercoris = tested on: Bacteroides stercoris
Outline: as §1

[1] = tested on: Bacteroides thetaiotaomicron
Outline: as §1

Bacteroides uniformis = tested on: Bacteroides uniformis
Outline: as §1

[2] = tested on: Bifidobacterium longum subsp. longum
Outline: as §1

Clostridium difficile = tested on: Clostridium difficile
Outline: as §1

Collinsella aerofaciens = tested on: Collinsella aerofaciens
Outline: as §1

Row | Compound | growth AUC (Akkermansia muciniphila) | growth AUC (Bacteroides caccae) | growth AUC (Bacteroides clarus) | growth AUC (Bacteroides dorei) | growth AUC (Bacteroides stercoris) | growth AUC [1] | growth AUC (Bacteroides uniformis) | growth AUC [2] | growth AUC (Clostridium difficile) | growth AUC (Collinsella aerofaciens)
1 | CCc1cccc(CC)c1N(COC)C(=O)CCl | 0.942 | 1 | 0.991 | 0.949 | 1.08 | 0.957 | 0.985 | 1 | 0.974 | 0.989
2 | CCCCNC(=O)n1c(NC(=O)OC)nc2ccccc21 | 1.04 | 0.999 | 0.979 | 1 | 1.01 | 0.999 | 1.02 | 0.984 | 0.955 | 0.993
3 | C1=Cc2cccc3cccc1c23 | 1.01 | 1.02 | 0.996 | 1.02 | 1.03 | 1.01 | 1 | 0.946 | 1 | 0.995
4 | COc1cc(OC)nc(Oc2cccc(Oc3nc(OC)cc(OC)n3)c2C(=O)[O-])n1.[Na+] | 0.934 | 0.973 | 0.963 | 1.02 | 0.99 | 1.01 | 1 | 0.965 | 1.06 | 1.02
5 | N#Cc1nn(-c2c(Cl)cc(C(F)(F)F)cc2Cl)c(N)c1S(=O)C(F)(F)F (stereo not given) | 1.07 | 0.964 | 0.881 | 0.897 | 0.95 | 0.986 | 0.895 | 0.951 | 0.966 | 1.04
6 | CC(C)OP(=O)(OC(C)C)SCc1ccccc1 | 1.12 | 0.976 | 0.99 | 0.981 | 0.997 | 0.964 | 0.968 | 0.902 | 0.968 | 1
7 | COCC(=O)N(c1c(C)cccc1C)N1CCOC1=O | 0.966 | 0.969 | 0.945 | 1 | 0.978 | 0.99 | 1 | 0.963 | 0.983 | 0.997
8 | CNC(=O)Oc1cc(C)c(S(C)=O)c(C)c1 (stereo not given) | 0.977 | 0.949 | 0.999 | 1 | 1.13 | 0.978 | 1.02 | 1.04 | 0.968 | 1.05
9 | CCOP(=S)(OCC)Oc1cc(-c2ccccc2)on1 | 1.24 | 0.984 | 0.984 | 0.861 | 0.961 | 0.956 | 0.955 | 1.06 | 1.02 | 0.942
10 | CC1(C)C(C(=O)OC(C#N)c2cccc(Oc3ccccc3)c2)C1(C)C (stereo not given) | 0.879 | 0.995 | 0.991 | 0.996 | 0.946 | 0.986 | 1.01 | 0.951 | 1.01 | 0.995
11 | CNc1nc(C)c(C)c(OC(=O)N(C)C)n1 | 0.975 | 0.99 | 0.953 | 1.02 | 0.963 | 0.986 | 1.04 | 1.04 | 0.987 | 0.994
12 | CON(C)C(=O)Nc1ccc(Cl)c(Cl)c1 | 0.949 | 1.05 | 1 | 1.04 | 0.954 | 1 | 1 | 0.953 | 0.999 | 1.06
13 | OCC1C(CO)C2(Cl)C(Cl)=C(Cl)C1(Cl)C2(Cl)Cl (stereo not given) | 0.817 | 0.721 (active) | 0.818 | 0.859 | 0.259 | 0.799 (active) | 0.275 (active) | 1.04 | 0.901 | 0.947
14 | CC(C)N(C(=O)CCl)c1ccccc1 | 0.256 (active) | 1.02 | 0.969 | 1.01 | 0.978 | 0.933 | 0.96 | 0.946 | 0.965 | 1.05
15 | CC(C)OC(=O)C(C(=O)OC(C)C)=C1SCCS1 | 1.07 | 0.993 | 1.01 | 0.995 | 0.955 | 0.974 | 1.01 | 1.04 | 1.02 | 0.984
16 | Cc1ccc(-c2c(Cl)nc(C#N)n2S(=O)(=O)N(C)C)cc1 | 0.913 | 0.844 | 0.817 | 0.904 | 0.931 | 0.906 | 0.639 (active) | 1.03 | 0.96 | 1.02
17 | CCCCCCCCn1sccc1=O | 1.04 | 0.924 | 0.442 (active) | 0.912 | 0.995 | 0.689 (active) | 0.731 | 0.571 (active) | 0.848 | 0.776 (active)
18 | O=C(O)CCCOc1ccc(Cl)cc1Cl | 0.929 | 1.04 | 0.978 | 1.02 | 0.922 | 1.02 | 1.07 | 1.06 | 1.01 | 0.984
19 | CO/N=C(/C1=NOCCO1)c1ccccc1Oc1ncnc(Oc2ccccc2Cl)c1F | 0.963 | 0.987 | 0.957 | 0.938 | 0.941 | 0.961 | 0.963 | 0.845 | 0.948 | 1.02
20 | Nc1nc(N)nc(Cl)n1 | 1.01 | 1.05 | 1.02 | 1.01 | 1.16 | 1.01 | 1.02 | 1.01 | 1.03 | 0.992
21 | CCOP(=O)(OCC)ON1C(=O)c2cccc3cccc(c23)C1=O | 1.01 | 0.856 | 0.898 | 0.754 (active) | 0.482 (active) | 0.736 (active) | 0.683 (active) | 1.05 | 0.946 | 0.936
22 | Clc1ccc(C(c2ccc(Cl)cc2)C(Cl)Cl)cc1 | 1.03 | 0.927 | 0.899 | 0.888 | 0.662 (active) | 0.933 | 0.984 | 1.06 | 1.03 | 0.873
23 | CCOC(=O)C(C)OC(=O)c1cc(Oc2ccc(C(F)(F)F)cc2Cl)ccc1[N+](=O)[O-] (stereo not given) | 0.88 | 0.95 | 0.931 | 0.985 | 0.992 | 0.987 | 0.966 | 0.947 | 0.978 | 0.857
24 | COc1nc(NC(C)C)nc(NC(C)C)n1 | 1.01 | 1.04 | 0.993 | 0.994 | 0.979 | 1.02 | 1.02 | 1.02 | 0.98 | 0.995
25 | CCOP(=O)(OCC)Oc1ccc(S(C)(=O)=O)cc1 | 1.01 | 0.99 | 0.995 | 1.01 | 0.937 | 0.997 | 1.03 | 1.04 | 0.991 | 1.01
26 | CC1=NNC(=O)N(/N=C/c2cccnc2)C1 | 0.995 | 1.01 | 0.98 | 1.04 | 1.01 | 1.02 | 1.04 | 0.993 | 1.07 | 1.1
27 | Cc1occc1C(=O)Nc1ccccc1 | 0.899 | 1 | 0.958 | 1.04 | 0.952 | 1.02 | 1 | 1.02 | 1.05 | 0.959
